Screens from PubChem BioAssay.
In the library only some 4.1% were active in any assay of this set; here they are far more common.
AmpC detergent: inhibitors of E. coli AmpC beta-lactamase with detergent. P00811. AmpC hydrolysis of nitrocefin, absorbance 480 nm, 0.01% Triton. Potency, µM (titrated, usually from 114 µM), most hits filed as inhibitors. actives 0.041% (n = 370,000). AID 485294; note: nearly all actives have a fitted effect of over 25% in size
Target sequence (P00811 whole entry, looked up): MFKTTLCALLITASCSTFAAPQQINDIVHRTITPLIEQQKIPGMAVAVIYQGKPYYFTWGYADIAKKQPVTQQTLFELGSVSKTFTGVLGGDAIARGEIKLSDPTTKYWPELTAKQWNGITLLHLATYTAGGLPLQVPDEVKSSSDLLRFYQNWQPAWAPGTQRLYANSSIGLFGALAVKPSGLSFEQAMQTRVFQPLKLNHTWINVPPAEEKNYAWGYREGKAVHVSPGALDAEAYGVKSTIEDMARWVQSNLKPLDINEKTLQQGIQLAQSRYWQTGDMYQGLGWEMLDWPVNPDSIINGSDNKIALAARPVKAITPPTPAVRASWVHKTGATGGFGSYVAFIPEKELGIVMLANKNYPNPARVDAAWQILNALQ
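20 mM phosphate pH 7.0 + 0.01% (detergent screen) or 0.0001% Triton X-100; 5.3 nM AmpC reagent; cpd preinc 15 min RT; nitrocefin (800 uM stock) to start; A480 q20 s × 4 min; Activity was normalised to no-enzyme and no-compound control wells.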
AmpC inh no detg: blocks E. coli AmpC beta-lactamase in detergent-free assay. Potency, µM (top dose mostly 57.1 µM), most hits filed as inhibitors. AmpC nitrocefin hydrolysis, absorbance 480 nm, 0.0001% Triton. actives 0.52% (n = 330,000); note: nearly all actives have a fitted effect of over 20% in size
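20 mM phosphate pH 7.0 + 0.01% (detergent screen) or 0.0001% Triton X-100; 5.3 nM AmpC reagent; cpd preinc 15 min RT; nitrocefin (800 uM stock) to start; A480 q20 s × 4 min; Activity was normalised to no-enzyme and no-compound control wells.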
FMDV inh: antivirals against foot and mouth disease virus | Potency, µM (titrated, usually from 57.9 µM), hits mostly inhibitors | AID 1159524 | FMDV antiviral cell-based qHTS | actives 1.2% (n = 410,000); calls by dose curve; tested in HEK293T cells; note: read-out not given here; nearly all actives have a fitted effect of over 45% in size
Sm TGR block: blocks Schistosoma mansoni thioredoxin glutathione reductase; purified TGR, DTNB reduction, TNB absorbance 405 nm; Potency, µM (titrated, usually from 114 µM), most hits filed as inhibitors; actives 3% (n = 360,000); AID 485364; note: nearly all actives have a fitted effect of over 60% in size
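TGR 20 nM + NADPH 100 uM (dispensed conc.), cpd preinc 15 min RT; start with NADPH (500 uM addition) then DTNB (15 mM addition). Kinetic TNB absorbance, 405 nm filter. Four-parameter Hill fit across titration.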
AMA1 RON2 block: disrupts binding of P. falciparum AMA1 to RON2; AlphaScreen AMA1-biotinylated RON2 peptide binding; Potency, µM (highest dose often 58.2 µM), actives largely listed as inhibitors; actives 0.2% (n = 360,000); AID 720542; note: nearly all actives have a fitted effect of over 45% in size
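AMA1 (3D7) with his tag at 25 nM final met compounds first, then biotinylated RON2 peptide at 25 nM; detection used donor plus acceptor beads, 10 µg/mL apiece, read by AlphaScreen after 30 min at room temperature.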
Of the large screens only hits and unclear results are named; the others gave an inactive call. Unless noted, calls come from the whole dose curve; as a rule, active = well fitted curve in the direction sought with a large enough effect; inconclusive = small, poorly fitted or top-dose-only effect, or another doubt; inactive = no such curve, though single readings can be large; an effect the other way counts as inactive or inconclusive.

Cn1cnnc1SCc1ccccc1	none
COc1ccc(N2CC(NC(=O)Cc3cccs3)CC2=O)cc1OC (centres undefined)	none (no result: AmpC inh no detg, AMA1 RON2 block)
COc1ccc(C(=O)NC(=S)Nc2ccc(CN3CCOCC3)cc2)cc1Br	AmpC detergent inconclusive, FMDV inh inconclusive, Sm TGR block 14.1µM
COc1cccc(Cc2nc3cccnc3n2C2CCN(C(=O)c3n[nH]c4c3CCCC4)CC2)c1	none (no result: AmpC detergent, AmpC inh no detg, Sm TGR block, AMA1 RON2 block)
O=C(CSc1nnc(SCc2cccc3ccccc23)s1)N/N=C/c1c[nH]c2ccccc12	none
CCc1noc(C)c1C(=O)Nc1ccc(Cl)c(S(=O)(=O)N2CCCCC2)c1	FMDV inh 22µM
Cc1cn2cc(CNC(=O)CN3Cc4ccccc4OC(c4ccccc4F)C3)nc2s1 (centres undefined)	none (no result: AmpC detergent, AmpC inh no detg, Sm TGR block, AMA1 RON2 block)
COC(=O)N1C(=O)[C@](CC(C)C)(c2ccccc2)N1C(=O)OC	FMDV inh 35µM, Sm TGR block 7.9µM
CN1CCN(/N=C/c2nc(-c3ccc(Cl)cc3)n3ccccc23)CC1	Sm TGR block inconclusive
CC(=O)CCc1oc2ccc(NC(C)=O)cc2c1-c1ccc(C)o1	Sm TGR block 20µM
CCCCN(CC)CCNC(=O)c1cn(C)c(=O)c2c1c1ccccc1n2C	none
O=C1c2oc3ccccc3c(=O)c2C(c2cccc(O)c2)N1CCCN1CCOCC1 (centres undefined)	AmpC detergent inconclusive, Sm TGR block 40µM
O=C(NCCc1ccccc1)c1ccc2c(c1)OCCCO2	FMDV inh 1.1µM
CN(C)c1ccc(NC(=S)c2ccccn2)cc1	FMDV inh 2.8µM, AMA1 RON2 block 14µM
Cc1ccccc1C(=O)N1CCc2c(cnc(C)c2CNC(=O)c2ccc3c(c2)OCO3)C1	none (no result: AmpC detergent, AmpC inh no detg, Sm TGR block, AMA1 RON2 block)
CCOc1ccc(C(=O)N2CCCCC2CCN2CCOCC2)cc1 (centres undefined)	none (no result: AmpC inh no detg, AMA1 RON2 block)
OC(CN1CCNCC1)Cn1ccc2ccccc21 (centres undefined)	none (no result: FMDV inh, AMA1 RON2 block)
O=C(O)/C=C/C(=O)NNC(=O)c1cc(-c2ccccc2)n[nH]1	Sm TGR block 39.8µM
O=S(=O)(Cc1noc(-c2ccc(Cl)cc2)n1)Cc1ccco1	Sm TGR block 50µM
CCOc1cc(/C=C2/NC(=O)N(Cc3ccccc3F)C2=O)ccc1O	Sm TGR block inconclusive
O=S(=O)(CCc1ccncc1)Cc1ccc2c3c(cccc13)CC2	Sm TGR block 39.8µM
COc1cc(/C=C2/NC(=O)N(Cc3ccccc3F)C2=O)cc(OC)c1O	Sm TGR block 14µM
Cc1ccc2nc(C(Cl)(Cl)Cl)nc(N/N=C/c3ccncc3)c2c1	none
CCCCNC(=O)CC1Nc2cc(C)c(C)cc2NC1=O (centres undefined)	none (no result: AmpC inh no detg, AMA1 RON2 block)
CCC(=O)N1CCc2cc(Br)cc(S(=O)(=O)CCC(=O)N(CC)Cc3ccccc3)c21	none (no result: AmpC inh no detg, AMA1 RON2 block)
CCOc1cc(/C=C\c2nc(O)c([N+](=O)[O-])c(=O)[nH]2)ccc1OC(C)C	none
Cc1nccn1CC(O)COc1ccc(Cl)cc1Cl (centres undefined)	AmpC detergent inconclusive, FMDV inh 0.45µM
O=C(Nc1ccc(Cl)cc1)c1ccc(-n2cnnc2)cc1	none (no result: AmpC inh no detg, AMA1 RON2 block)
CN(CC1CCOCC1)C(=O)CC1C(=O)NCCN1Cc1ccccc1F (centres undefined)	Sm TGR block inconclusive
Cc1ccc2nc(C(Cl)(Cl)Cl)nc(N/N=C/c3ccc([N+](=O)[O-])cc3)c2c1	FMDV inh 22µM (no result: AmpC detergent, AmpC inh no detg, Sm TGR block)
COCC(C)OC(=O)/C(C#N)=C\c1coc2ccc(C)cc2c1=O (centres undefined)	FMDV inh inconclusive, Sm TGR block 18µM
O=C(CCl)N1CCCC1c1ccc2c(c1)OCCO2 (centres undefined)	Sm TGR block 3.5µM
Cc1ccc(Sc2cc(NCCCO)c([N+](=O)[O-])c3nonc23)cc1	FMDV inh inconclusive, Sm TGR block 3.55µM
CC1=NN(c2ccccc2)C(=O)/C1=C/C=C/c1ccc(N(C)C)cc1	AmpC detergent inconclusive, FMDV inh inconclusive, AMA1 RON2 block 1.41µM
Cc1cc(C)cc(NC(=O)Nc2ccc(N3CCCCC3)cc2)c1	AmpC inh no detg 15.8µM
Cc1ncc2c(c1CNC(=O)c1ccc3c(c1)OCO3)CCN(C(=O)c1coc3c1C(=O)CCC3)C2	none (no result: AmpC detergent, AmpC inh no detg, Sm TGR block, AMA1 RON2 block)
